Data on four compounds can be found in PubChem BioAssay (EPA / NIEHS).

Records with an inconclusive call do not appear. Activity calls are given as the source filed them. The calls were made as follows, unless noted: active = hit-call score of the fitted dose curve at least 0.9, where 1 is the maximum; inconclusive = response in the unintended direction; inactive = score below 0.9.

Test [1] can be described thus: ATG_TGFb_CIS: Attagene CIS-FACTORIAL HepG2 Assay for human Transforming Growth Factor (TGF) (AID 2282967; active = hit-call score of the fitted dose curve at least 0.9, where 1 is the maximum; inactive = score below 0.9). The settings on record: HepG2 Attagene CIS TGFb reporter, mRNA transcription; actives raise or lower the signal. The procedure, abridged:
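HepG2 cells transiently transfected with cis-promoter-driven multiplexed reporter units; 24 h compound exposure. Reporter mRNA measured by RT-PCR, 6-FAM labeling, HpaI digestion and capillary electrophoresis; bidirectional fit versus DMSO baseline.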

The nature of test [2]: ATG_VDRE_CIS: Attagene CIS-FACTORIAL HepG2 Assay for human Vitamin D Receptor Element (VDRE) (AID 2282968; active = hit-call score of the fitted dose curve at least 0.9, where 1 is the maximum; inactive = score below 0.9). The following applies: HepG2 VDRE cis-reporter transcription, actives raise or lower the signal. The method, boiled down:
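In transiently transfected HepG2 liver cells, gain or loss of reporter mRNA after 24 h exposure is scored relative to DMSO, using fluorescence detection by capillary electrophoresis of RT-PCR products.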

The target in test [3] is Nuclear receptor subfamily 1 group I member 3 (Homo sapiens) (UniProt Q14994). Briefly: ATG_CAR_TRANS: Attagene TRANS-FACTORIAL HepG2 Assay for human Constitutive Androstane Receptor (CAR) (AID 2282969).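 Also: activators raise reporter mRNA above DMSO so AC50 marks induction.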 The settings on record: HepG2 Attagene TRANS-FACTORIAL CAR reporter. The method, boiled down:
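Readout is reporter mRNA induction, quantified by fluorescent primer extension and capillary electrophoresis after RT-PCR. Cells were HepG2 transiently carrying chimeric NR-Gal4 constructs with GAL4-UAS reporters, treated for 24 h; activity scored upward from DMSO.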

For test [4], the target named is Estrogen receptor (Homo sapiens) (UniProt P03372). Briefly: ATG_ERa_TRANS: Attagene TRANS-FACTORIAL HepG2 Assay for human Estrogen Receptor alpha (ERa) (AID 2282970). The settings on record: HepG2 Attagene TRANS ERa GAL4 reporter, mRNA. The method, boiled down:
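After 24 h of compound treatment, RNA from HepG2 cells bearing transfected GAL4-UAS reporter constructs is converted to cDNA, amplified and fluorescently labelled. Capillary electrophoresis resolves the ERa-linked reporter; DMSO serves as negative control.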

For test [5], the target named is X-box-binding protein 1 (Homo sapiens) (UniProt P17861). Description: ATG_Xbp1_CIS: Attagene CIS-FACTORIAL HepG2 Assay for human X-box Binding Protein 1 (XBP1) (AID 2282972; active = hit-call score of the fitted dose curve at least 0.9, where 1 is the maximum; inactive = score below 0.9). The following applies: HepG2 XBP1 cis-element reporter, Attagene multiplex; actives raise or lower the signal. The procedure, abridged: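 HepG2 cells transiently transfected with multiple cis-element reporter units report endogenous TF activity; 24 h exposure, then reporter mRNA measured by RT-PCR, 6-FAM labelling, HpaI digestion and capillary electrophoresis. Bidirectional fitting versus DMSO.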
Chain of X-box-binding protein 1 (Homo sapiens) (P17861 whole entry, looked up): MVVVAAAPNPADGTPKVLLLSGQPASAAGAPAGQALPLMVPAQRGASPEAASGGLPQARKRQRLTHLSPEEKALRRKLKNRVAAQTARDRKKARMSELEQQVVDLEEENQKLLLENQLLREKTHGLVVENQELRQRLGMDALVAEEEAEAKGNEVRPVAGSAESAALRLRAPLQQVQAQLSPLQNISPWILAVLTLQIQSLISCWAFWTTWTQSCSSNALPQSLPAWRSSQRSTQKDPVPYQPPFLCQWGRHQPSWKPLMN

Test [6] in a line: ATG_GAL4_TRANS: Attagene TRANS-FACTORIAL HepG2 Assay for GAL4 (Internal Marker) (AID 2282976). The settings on record: HepG2 Attagene TRANS GAL4 internal marker reporter. The procedure, abridged:
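RT-PCR/capillary electrophoresis readout of reporter mRNA. HepG2, transient MRTU transfection (GAL4-UAS reporters), 24 h compound exposure. Background-control endpoint, positive direction vs DMSO baseline.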

The target of test [7] is Glucocorticoid receptor (Homo sapiens) (UniProt P04150). Description: ATG_GR_TRANS: Attagene TRANS-FACTORIAL HepG2 Assay for human Glucocorticoid Receptor (GR) (AID 2282978).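 Also: activators score as hits since higher reporter transcript over DMSO is fitted.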 The following applies: HepG2 Attagene TRANS GR reporter, mRNA transcription. The procedure, abridged:
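Transient MRTU transfection of HepG2 (GAL4-UAS reporters, exogenous NR-GAL4 chimeras), 24 h dosing. Readout: reporter transcript via RT-PCR + capillary electrophoresis fluorescence. Positive direction vs DMSO baseline.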

Test [8] has as its target Bile acid receptor (Homo sapiens) (UniProt Q96RI1). Briefly: ATG_FXR_TRANS: Attagene TRANS-FACTORIAL HepG2 Assay for Farnesoid X Receptor (FXR) (AID 2282979).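 Also: hits raise reporter mRNA above DMSO so AC50 marks FXR activation.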 The following applies: HepG2 Attagene TRANS FXR-GAL4 reporter transcription. The method, boiled down: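 Read-out: fluorescent reporter transcripts quantified by capillary electrophoresis after RT-PCR of total RNA. Source cells were HepG2 transiently carrying chimeric NR-GAL4 plus GAL4-UAS reporter units, dosed 24 h. Activity fitted upward relative to DMSO baseline.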

Test [9] in a line: ATG_M_06_TRANS: Attagene TRANS-FACTORIAL HepG2 Assay for M06 Transcription Factor (Internal Marker) (AID 2282983). The settings on record: HepG2 Attagene TRANS M06 internal marker reporter. The method, boiled down: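 After a 24 h chemical treatment of transfected HepG2, RNA underwent DNase I treatment, reverse transcription and reporter-specific PCR; labelled, HpaI-digested products were sized by capillary electrophoresis. Signal increase relative to DMSO defined activity.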

Test [10] deals with Nuclear receptor subfamily 4 group A member 2 (Homo sapiens) (UniProt P43354). Briefly: ATG_NURR1_TRANS: Attagene TRANS-FACTORIAL HepG2 Assay for human Nuclear Receptor Related Protein 1 (NURR1) (AID 2282985). The following applies: HepG2 Attagene TRANS reporter, mRNA readout. The method, boiled down: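 Cells: HepG2, transiently transfected. Exposure: 24 h. Detection: fluorescence of labelled RT-PCR products separated by capillary electrophoresis; upward fit versus DMSO.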
Chain of Nuclear receptor subfamily 4 group A member 2 (Homo sapiens) (P43354 whole entry, looked up): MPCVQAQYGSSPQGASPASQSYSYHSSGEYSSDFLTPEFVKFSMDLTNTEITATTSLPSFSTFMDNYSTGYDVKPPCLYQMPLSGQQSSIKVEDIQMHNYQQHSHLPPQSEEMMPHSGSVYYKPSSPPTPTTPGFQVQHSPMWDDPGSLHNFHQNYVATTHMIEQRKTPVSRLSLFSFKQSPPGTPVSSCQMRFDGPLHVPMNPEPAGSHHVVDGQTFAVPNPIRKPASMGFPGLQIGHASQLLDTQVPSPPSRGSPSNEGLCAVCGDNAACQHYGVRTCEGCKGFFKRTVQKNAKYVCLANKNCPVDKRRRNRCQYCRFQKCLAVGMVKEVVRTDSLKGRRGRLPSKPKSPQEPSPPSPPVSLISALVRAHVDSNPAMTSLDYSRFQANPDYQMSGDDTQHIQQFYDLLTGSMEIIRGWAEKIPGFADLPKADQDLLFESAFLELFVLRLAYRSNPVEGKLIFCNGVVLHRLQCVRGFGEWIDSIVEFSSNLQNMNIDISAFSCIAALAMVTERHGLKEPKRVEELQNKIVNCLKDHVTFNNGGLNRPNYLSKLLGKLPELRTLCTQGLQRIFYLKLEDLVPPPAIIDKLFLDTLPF

In test [11] the target is Transcriptional activator Myb (Homo sapiens) (UniProt P10242). Briefly: ATG_Myb_CIS: Attagene CIS-FACTORIAL HepG2 Assay for human Myeloblastosis (Myb) Proto-Oncogene Transcription Factor (AID 2282986; active = hit-call score of the fitted dose curve at least 0.9, where 1 is the maximum; inactive = score below 0.9). The settings on record: HepG2 Attagene CIS-FACTORIAL Myb reporter transcription; actives raise or lower the signal. The method, boiled down:
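HepG2, transient MRTU transfection (cis-element promoters, endogenous TF activity), 24 h compound exposure. Readout: reporter mRNA via RT-PCR, 6-FAM labeling, HpaI digest, capillary electrophoresis. Gain/loss fit vs DMSO.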

In test [12] the target is Nuclear respiratory factor 1 (Homo sapiens) (UniProt Q16656). Description: ATG_NRF1_CIS: Attagene CIS-FACTORIAL HepG2 Assay for human Nuclear Respiratory Factor 1 (NRF1) Orphan Gene (AID 2282987; active = hit-call score of the fitted dose curve at least 0.9, where 1 is the maximum; inactive = score below 0.9). The settings on record: HepG2 NRF1 cis-element reporter, Attagene multiplex; actives raise or lower the signal. The method, boiled down: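 Endogenous NRF1-driven reporter transcription measured in transiently transfected human HepG2 liver cells. Readout: reporter mRNA by RT-PCR and capillary electrophoresis with fluorescence detection, 24 h post-dosing. Gain or loss of signal fitted relative to DMSO baseline.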
Chain of Nuclear respiratory factor 1 (Homo sapiens) (Q16656 whole entry, looked up): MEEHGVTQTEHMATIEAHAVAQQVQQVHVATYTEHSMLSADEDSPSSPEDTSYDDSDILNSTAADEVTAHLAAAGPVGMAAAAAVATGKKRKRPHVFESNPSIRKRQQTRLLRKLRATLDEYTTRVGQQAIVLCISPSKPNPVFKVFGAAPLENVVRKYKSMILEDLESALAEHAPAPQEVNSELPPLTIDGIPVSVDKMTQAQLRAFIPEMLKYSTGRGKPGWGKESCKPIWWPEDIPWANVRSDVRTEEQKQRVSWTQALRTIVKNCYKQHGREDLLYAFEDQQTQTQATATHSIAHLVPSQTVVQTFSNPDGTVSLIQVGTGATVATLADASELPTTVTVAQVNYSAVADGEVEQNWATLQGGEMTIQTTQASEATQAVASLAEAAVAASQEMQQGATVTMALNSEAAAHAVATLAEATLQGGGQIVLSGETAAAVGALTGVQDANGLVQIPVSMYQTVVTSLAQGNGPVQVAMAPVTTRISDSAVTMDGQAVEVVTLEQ

A short description of test [13]: ATG_M_19_TRANS: Attagene TRANS-FACTORIAL HepG2 Assay for M19 Transcription Factor (Internal Marker) (AID 2282974). The settings on record: HepG2 Attagene TRANS-FACTORIAL M19 internal marker reporter. The method, boiled down: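 24 h chemical exposure of transiently transfected HepG2 (MRTU library). RNA → oligo(dT) RT → PCR → 6-FAM labelling → HpaI cut → CE fluorescence. Positive-direction fit vs DMSO baseline; background internal-marker readout.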

Test [14] addresses Oxysterols receptor LXR-alpha (Homo sapiens) (UniProt Q13133). Briefly: ATG_LXRa_TRANS: Attagene TRANS-FACTORIAL HepG2 Assay for human Liver X Receptor alpha (LXRa) (AID 2282980). The following applies: HepG2 Attagene TRANS reporter, LXRa transactivation. The procedure, abridged: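 Read-out: reporter transcript levels by RT-PCR plus capillary electrophoresis, fluorescence intensity. Transiently transfected HepG2, exogenous NR-GAL4 chimera, GAL4-UAS reporters; 24 h compound exposure. Activity = increase over DMSO negative control.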

A short description of test [15]: ATG_M_32_TRANS: Attagene TRANS-FACTORIAL HepG2 Assay for M32 Transcription Factor (Internal Marker) (AID 2282984).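 Also: transcript level of a background control reporter unit measured by RT-PCR and capillary electrophoresis.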 The settings on record: HepG2 Attagene TRANS M32 internal marker reporter. The method, boiled down: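 Using transiently transfected HepG2 cells exposed to test chemicals for 24 h, reporter transcripts are converted to labelled cDNA fragments and quantified by capillary electrophoresis. DMSO defines the activity baseline.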

Test [16] deals with Steroid hormone receptor ERR1 (Homo sapiens) (UniProt P11474). Description: ATG_ERRa_TRANS: Attagene TRANS-FACTORIAL HepG2 Assay for human Estrogen-Related Receptor alpha (ERRa) (AID 2282971). The following applies: HepG2 Attagene TRANS reporter, ERRa transactivation. The method, boiled down:
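Transfected HepG2, 24 h dosing, ERRa-Gal4 chimera driving GAL4-UAS reporter. Readout: reporter mRNA via RT-PCR plus capillary electrophoresis (fluorescence). Positive direction vs DMSO control.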

For test [17], the target named is Estrogen-related receptor gamma (Homo sapiens) (UniProt P62508). Description: ATG_ERRg_TRANS: Attagene TRANS-FACTORIAL HepG2 Assay for human Estrogen-Related Receptor gamma (ERRg) (AID 2282977).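 Also: hits increase reporter signal over DMSO so potencies reflect activators.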 The following applies: HepG2 Attagene TRANS reporter, ERRg transactivation. The procedure, abridged:
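HepG2 cells transiently transfected with multiplexed GAL4-UAS reporter units and chimeric NR-Gal4 constructs were exposed to test chemicals for 24 h. Reporter mRNA was measured by RT-PCR, 6-FAM primer extension, HpaI digestion and capillary electrophoresis; gain-of-signal versus DMSO.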

The target of test [18] is Oxysterols receptor LXR-beta (Homo sapiens) (UniProt P55055). Description: ATG_LXRb_TRANS: Attagene TRANS-FACTORIAL HepG2 Assay for human Liver X Receptor beta (LXRb) (AID 2282981). The settings on record: HepG2 Attagene TRANS GAL4-LXRb reporter, mRNA. The method, boiled down:
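Cells: HepG2, transiently transfected with GAL4-UAS reporter units plus LXRb-Gal4 fusion. Treatment: 24 h. Detection: reporter mRNA by RT-PCR, 6-FAM labelling, HpaI digestion, capillary electrophoresis.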

Test [19] concerns the target Hepatocyte nuclear factor 4-alpha (Homo sapiens) (UniProt P41235). Description: ATG_HNF4a_TRANS: Attagene TRANS-FACTORIAL HepG2 Assay for human Hepatocyte Nuclear Factor 4 alpha (HNF4a) (AID 2282982). The settings on record: HepG2 HNF4a transactivation reporter, mRNA readout. The method, boiled down:
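Transfected HepG2 reporter cells are dosed for 24 h; reporter RNA is reverse-transcribed, amplified, fluorescently labelled and HpaI-digested before CE sizing. Positive-direction fit against DMSO.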

Chain of Oxysterols receptor LXR-alpha (Homo sapiens) (Q13133 whole entry, looked up, the tested form may be a part): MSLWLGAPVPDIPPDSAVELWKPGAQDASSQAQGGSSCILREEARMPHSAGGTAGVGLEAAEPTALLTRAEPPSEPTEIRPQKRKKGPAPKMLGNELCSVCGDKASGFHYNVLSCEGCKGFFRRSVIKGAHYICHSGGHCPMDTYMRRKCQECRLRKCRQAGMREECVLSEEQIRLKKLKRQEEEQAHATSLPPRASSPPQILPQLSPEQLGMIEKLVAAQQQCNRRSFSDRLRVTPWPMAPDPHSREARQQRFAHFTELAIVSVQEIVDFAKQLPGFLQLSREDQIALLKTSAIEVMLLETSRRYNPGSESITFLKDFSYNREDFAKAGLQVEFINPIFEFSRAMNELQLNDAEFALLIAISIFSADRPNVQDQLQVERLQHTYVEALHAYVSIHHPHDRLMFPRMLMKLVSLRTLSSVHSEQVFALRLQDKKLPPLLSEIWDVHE
Chain of Transcriptional activator Myb (Homo sapiens) (P10242 whole entry, looked up): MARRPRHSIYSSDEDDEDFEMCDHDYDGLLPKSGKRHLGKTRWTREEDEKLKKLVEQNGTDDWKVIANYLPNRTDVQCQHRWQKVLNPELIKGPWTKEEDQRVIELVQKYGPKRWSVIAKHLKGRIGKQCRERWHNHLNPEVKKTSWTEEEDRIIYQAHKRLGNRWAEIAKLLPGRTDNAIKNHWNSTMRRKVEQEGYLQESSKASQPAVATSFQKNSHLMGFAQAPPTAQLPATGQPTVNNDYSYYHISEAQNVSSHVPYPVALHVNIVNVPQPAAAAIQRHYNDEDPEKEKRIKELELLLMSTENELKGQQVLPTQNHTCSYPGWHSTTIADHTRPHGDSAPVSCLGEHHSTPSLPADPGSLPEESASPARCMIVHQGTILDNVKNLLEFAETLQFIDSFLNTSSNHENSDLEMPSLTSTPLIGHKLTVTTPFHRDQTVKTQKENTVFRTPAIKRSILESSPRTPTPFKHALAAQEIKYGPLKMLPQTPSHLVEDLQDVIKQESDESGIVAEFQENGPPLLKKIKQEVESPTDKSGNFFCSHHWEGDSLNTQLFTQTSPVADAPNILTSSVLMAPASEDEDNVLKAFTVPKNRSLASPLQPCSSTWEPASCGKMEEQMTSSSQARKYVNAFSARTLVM
Chain of Estrogen receptor (Homo sapiens) (P03372 whole entry, looked up, the tested form may be a part): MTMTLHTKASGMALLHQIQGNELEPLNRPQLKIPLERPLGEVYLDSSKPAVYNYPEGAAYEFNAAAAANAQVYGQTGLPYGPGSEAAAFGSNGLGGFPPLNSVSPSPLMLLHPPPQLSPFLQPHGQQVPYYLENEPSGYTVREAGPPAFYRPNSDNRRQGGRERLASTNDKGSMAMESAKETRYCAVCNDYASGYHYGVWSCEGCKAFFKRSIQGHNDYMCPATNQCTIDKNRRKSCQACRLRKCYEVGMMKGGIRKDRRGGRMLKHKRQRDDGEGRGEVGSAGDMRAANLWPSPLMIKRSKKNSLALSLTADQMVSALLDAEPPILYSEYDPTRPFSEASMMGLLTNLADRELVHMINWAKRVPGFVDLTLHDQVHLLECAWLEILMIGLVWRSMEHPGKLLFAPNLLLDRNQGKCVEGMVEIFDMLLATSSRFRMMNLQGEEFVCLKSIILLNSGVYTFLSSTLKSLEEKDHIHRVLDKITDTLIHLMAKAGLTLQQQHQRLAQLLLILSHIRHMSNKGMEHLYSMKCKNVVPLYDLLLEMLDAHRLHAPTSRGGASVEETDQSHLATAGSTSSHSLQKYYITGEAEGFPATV
Chain of Nuclear receptor subfamily 1 group I member 3 (Homo sapiens) (Q14994 whole entry, looked up, the tested form may be a part): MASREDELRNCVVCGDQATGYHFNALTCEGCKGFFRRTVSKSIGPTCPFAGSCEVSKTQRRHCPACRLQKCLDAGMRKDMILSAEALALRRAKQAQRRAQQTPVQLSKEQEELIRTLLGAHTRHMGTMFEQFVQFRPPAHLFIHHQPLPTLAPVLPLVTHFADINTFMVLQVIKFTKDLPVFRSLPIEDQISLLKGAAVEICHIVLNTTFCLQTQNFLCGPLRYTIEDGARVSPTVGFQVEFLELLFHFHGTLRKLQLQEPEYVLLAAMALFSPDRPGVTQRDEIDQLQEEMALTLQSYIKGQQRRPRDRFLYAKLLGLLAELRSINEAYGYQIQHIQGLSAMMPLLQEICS
Chain of Glucocorticoid receptor (Homo sapiens) (P04150 whole entry, looked up, the tested form may be a part): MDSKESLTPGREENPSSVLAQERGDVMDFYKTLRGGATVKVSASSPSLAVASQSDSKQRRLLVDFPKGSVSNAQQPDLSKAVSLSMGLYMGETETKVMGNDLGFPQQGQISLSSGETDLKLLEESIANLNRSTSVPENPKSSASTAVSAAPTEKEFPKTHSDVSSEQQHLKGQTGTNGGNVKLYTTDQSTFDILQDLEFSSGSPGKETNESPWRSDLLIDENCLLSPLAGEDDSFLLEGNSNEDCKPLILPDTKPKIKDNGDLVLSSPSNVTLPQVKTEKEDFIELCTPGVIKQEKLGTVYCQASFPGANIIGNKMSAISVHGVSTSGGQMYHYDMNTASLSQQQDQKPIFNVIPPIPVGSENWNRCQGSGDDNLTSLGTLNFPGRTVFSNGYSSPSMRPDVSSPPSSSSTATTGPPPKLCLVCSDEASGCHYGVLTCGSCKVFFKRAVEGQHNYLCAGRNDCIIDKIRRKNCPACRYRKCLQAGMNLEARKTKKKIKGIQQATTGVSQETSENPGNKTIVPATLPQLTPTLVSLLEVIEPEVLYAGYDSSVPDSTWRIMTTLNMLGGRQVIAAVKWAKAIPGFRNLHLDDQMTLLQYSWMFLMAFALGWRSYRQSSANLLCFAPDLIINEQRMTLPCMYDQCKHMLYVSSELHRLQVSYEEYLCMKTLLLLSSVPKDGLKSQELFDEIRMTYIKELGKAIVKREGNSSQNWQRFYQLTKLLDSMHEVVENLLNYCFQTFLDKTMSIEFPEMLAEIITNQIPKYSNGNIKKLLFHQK
Chain of Estrogen-related receptor gamma (Homo sapiens) (P62508 whole entry, looked up, the tested form may be a part): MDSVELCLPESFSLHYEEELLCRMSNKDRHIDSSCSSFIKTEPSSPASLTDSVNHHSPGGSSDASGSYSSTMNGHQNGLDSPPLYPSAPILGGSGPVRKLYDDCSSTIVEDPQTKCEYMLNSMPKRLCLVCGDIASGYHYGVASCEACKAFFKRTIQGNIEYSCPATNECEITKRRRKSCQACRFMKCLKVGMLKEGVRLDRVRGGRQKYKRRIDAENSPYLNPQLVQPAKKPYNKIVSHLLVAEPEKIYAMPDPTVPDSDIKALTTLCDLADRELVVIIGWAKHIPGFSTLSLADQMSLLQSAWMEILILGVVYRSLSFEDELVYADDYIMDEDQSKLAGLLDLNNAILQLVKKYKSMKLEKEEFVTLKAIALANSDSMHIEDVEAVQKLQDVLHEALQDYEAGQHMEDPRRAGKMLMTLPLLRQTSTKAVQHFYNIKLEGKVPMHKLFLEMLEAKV

For the compound `C#CCOC(=O)/C=C(C)/C=C/CC(C)CCCC(C)C` (configuration not stated), the outcome in test [1], in test [2], in test [3], in [4], in test [5] and in [6] was inactive. Further, the call in test [7], in test [8], in test [9], in test [11] and in test [12] was inactive. Also, the AC50 in test [10] was 16.6 µM (active).

Regarding `Cc1cc(-c2cc(C)c(N)c(C)c2)cc(C)c1N`, the result in test [1], in [2], in test [3], in test [4], in [5] and in test [13] was inactive. Moreover, the compound was called inactive in test [14], in test [15], in test [10], in test [11] and in test [12].

For the compound `O=C(O)COc1ccc(Cl)cc1`, the compound was called inactive in test [1], in [2], in test [3], in test [4], in test [16] and in test [5]. Moreover, the call in test [13], in test [6], in test [17], in [7], in test [14] and in [18] was inactive. In addition, the compound was classed as inactive in test [19], in test [9], in test [15], in test [11] and in test [12].

Consider `OC(Cc1ccccc1Cl)(Cn1cncn1)C1(Cl)CC1` (configuration not stated), for which the call in [1], in test [3], in test [16], in [5], in test [13] and in test [17] was inactive. Moreover, the call in [7], in [8], in test [14], in [18], in test [19] and in test [15] was inactive. Further, the compound was called inactive in [10], in test [11] and in test [12]. Also, the AC50 in [2] is 26 µM (active); in test [4] it was 13.7 µM (active).

What is called AC50 is the concentration giving half of the maximal activity seen.
